Experimental data from the supplement of paper PMC6331611.
Several values for one entry are separate records, joined by “and”; a condition that tells them apart may be missing. Equal values may be shown once. ± gives the standard deviation of the averaged measurements. Whole data set: some 1,600 compounds, median “normalized growth (OD600, IQM-normalized) in LPM” near 1, cut for the lowest 2% near 0.014. The full list was thinned out, with the lowest values kept by preference.

What follows are compounds tested on Salmonella enterica serovar Typhimurium SL1344 (assay: normalized growth (OD600, IQM-normalized) in LPM (fraction of plate interquartile mean); higher = more bacterial growth (less inhibition)). Settings: LPM pH 5.8; 10 µM; 16 h.

SMILES | normalized growth
CO[C@H]1/C=C/O[C@@]2(C)Oc3c(C)c(O)c4c(O)c(c5c(nc6cc(C)ccn65)c4c3C2=O)NC(=O)/C(C)=C\C=C\[C@H](C)[C@H](O)[C@@H](C)[C@@H](O)[C@@H](C)[C@H](OC(C)=O)[C@@H]1C | 0.0104 ± 0.00017
CN(C)[C@@H]1C(O)=C(C(N)=O)C(=O)[C@@]2(O)C(O)=C3C(=O)c4c(O)cccc4[C@@](C)(O)[C@H]3[C@H](O)[C@@H]12 | 0.0138 ± 0.00025
CC(C)OC(=O)CCC/C=C\C[C@@H]1[C@@H](/C=C/[C@@H](O)COc2cccc(C(F)(F)F)c2)[C@H](O)C[C@@H]1O | 1.032 ± 0.0058
CC(C)c1nc(N(C)S(C)(=O)=O)nc(-c2ccc(F)cc2)c1/C=C/[C@@H](O)C[C@@H](O)CC(=O)O | 1.03 ± 0.097
Cc1c(NC(C)C)c(=O)n(-c2ccccc2)n1C | 0.981 ± 0.15
CC(C)C[C@@H]1NC(=O)[C@H](CCCN)NC(=O)[C@H](C(C)C)NC(=O)[C@H](Cc2ccc(O)cc2)N[C@@H](CCC(=O)O)C(=O)N[C@@H](CC(N)=O)C(=O)[C@@H](Cc2ccccc2)NC(=O)[C@H](Cc2ccccc2)NC(=O)[C@@H]2CCCN2C(=O)[C@@H](Cc2ccccc2)NC1=O | 0.992 ± 0.1
COc1c(N2C[C@@H]3CCCN[C@@H]3C2)c(F)cc2c(=O)c(C(=O)O)cn(C3CC3)c12 | 0.0131 ± 0.0045
C#CC1(O)CC[C@H]2[C@@H]3CCC4=CC(=O)CC[C@@H]4[C@H]3CC[C@@]21CC (some centres not stated) | 0.941 ± 0.024
CCOC(=O)COc1ccc2c(=O)cc(-c3ccccc3)oc2c1 | 1.01 ± 0.035
CC1(C)S[C@@H]2[C@H](N3C(=O)[C@@H](c4ccccc4)NC3(C)C)C(=O)N2[C@H]1C(=O)O | 0.976 ± 0.053
CC(O)(CC(=O)O)CC(=O)O | 0.921 ± 0.018
O=C(COc1ccc(Cl)cc1)N1CCN(Cc2ccc3c(c2)OCO3)CC1 | 0.928 ± 0.019
CN(C)[C@@H]1C(O)=C(C(N)=O)C(=O)[C@@]2(O)C(O)=C3C(=O)c4c(O)ccc(Cl)c4[C@@](C)(O)[C@H]3C[C@@H]12 | 0.0113 ± 0.00051
CCC1=C(C)CN(C(=O)NCCc2ccc(S(=O)(=O)NC(=O)N[C@H]3CC[C@H](C)CC3)cc2)C1=O | 0.926 ± 0.053
CS(=O)(=O)c1ccc([C@@H](O)[C@@H](CO)NC(=O)C(Cl)Cl)cc1 | 0.934 ± 0.078
CCOC(=O)O[C@]1(C(=O)COC(=O)CC)CC[C@H]2[C@@H]3CCC4=CC(=O)C=C[C@]4(C)[C@H]3[C@@H](O)C[C@@]21C | 1 ± 0.03
CCCCC(CC)COC(=O)C(C#N)=C(c1ccccc1)c1ccccc1 (configuration not stated) | 0.82 ± 0.0086
CC(=O)OCC(=O)[C@@]1(O)[C@@H](C)C[C@H]2[C@@H]3CCC4=CC(=O)C=C[C@]4(C)[C@@]3(F)[C@@H](O)C[C@@]21C | 1.01 ± 0.033
CCCc1nc(C)c2c(O)nc(-c3cc(S(=O)(=O)N4CCN(CC)CC4)ccc3OCC)nn12 | 1.02 ± 0.053
CC(=O)OCC(=O)[C@@]1(O)CC[C@H]2[C@@H]3CCC4=CC(=O)C=C[C@]4(C)[C@@]3(Cl)[C@@H](Cl)C[C@@]21C | 0.894 ± 0.024
COc1c(C)c2c(c(O)c1C/C=C(\C)CCC(=O)OCCN1CCOCC1)C(=O)OC2 | 1.01 ± 0.035

SMILES | normalized growth
Cc1cnc(C(=O)O)c[n+]1[O-] | 0.993 ± 0.078
Nc1nc(=O)[nH]cc1F | 0.742 ± 0.12
CN(C)[C@@H]1C(O)=C(C(N)=O)C(=O)[C@@]2(O)C(O)=C3C(=O)c4c(O)ccc(Cl)c4[C@@H](O)[C@H]3C[C@@H]12 | 0.00865 ± 0.00039
Cc1oc(=O)oc1CN1CCN(c2cc3c(cc2F)c(=O)c(C(=O)O)c2n3C(C)S2)CC1 (configuration not stated) | 0.00846 ± 7.6e-05
CCn1nc(C(=O)O)c(=O)c2cc3c(cc21)OCO3 | 0.00789 ± 0.00035
O=C(O)CN(CCN(CC(=O)O)CC(=O)O)CC(=O)O.[Na+].[Na+].[Na+] | 0.0403 ± 0.013
Cc1cccc(C)c1NC(=O)c1ccccc1C(=O)O | 1.15 ± 0.12
CC(=O)Nc1ccc(S(=O)(=O)c2ccc(NC(C)=O)cc2)cc1 | 0.889 ± 0.067
CN(C)c1cc(NC(=O)CNC(C)(C)C)c(O)c2c1C[C@H]1C[C@H]3[C@H](N(C)C)C(O)=C(C(N)=O)C(=O)[C@@]3(O)C(O)=C1C2=O | 0.962 ± 0.053
O=S(=O)(O)CCSSCCS(=O)(=O)O | 1.02 ± 0.069
COC(=O)Nc1nc2cc(Sc3ccccc3)ccc2[nH]1 | 0.987 ± 0.024
N[C@@H](Cc1cc(I)c(Oc2cc(I)c(O)c(I)c2)c(I)c1)C(=O)O | 1.03 ± 0.039
O=c1cc[nH]c(=O)[nH]1 | 1.06 ± 0.04
O=C(O)CCC(=O)OC[C@@H](NC(=O)C(Cl)Cl)[C@H](O)c1ccc([N+](=O)[O-])cc1 | 0.014 ± 0.00072
CCCCCCOc1ccccc1C(N)=O | 1.01 ± 0.048
O=c1[nH]cc(F)c(=O)[nH]1 | 0.0109 ± 0.0049
C[C@]12CC[C@@H]3c4ccc(OC(=O)c5ccccc5)cc4CC[C@H]3[C@@H]1CC[C@@H]2O | 0.779 ± 0.061
O=c1[nH]c(=O)n([C@H]2C[C@H](O)[C@@H](CO)O2)cc1I | 1.05 ± 0.026
COc1ccc2cc1Oc1ccc(cc1)C[C@H]1c3c(cc4c(c3Oc3cc5c(cc3OC)CCN(C)[C@@H]5C2)OCO4)CCN1C | 0.938 ± 0.024
C=COCC(F)(F)F | 0.991 ± 0.044
CC[C@H](c1ccc(O)cc1)[C@@H](CC)c1ccc(O)cc1 | 1.13 ± 0.018

SMILES | normalized growth
CC(=O)OC/C=C(C)/C=C/C=C(C)/C=C/C1=C(C)CCCC1(C)C | 0.905 ± 0.06
CCC(=O)c1c(O)cc(O)cc1O | 1.09 ± 0.016
Cc1cc2nc3c(=O)[nH]c(=O)nc-3n(CC(O)C(O)C(O)COP(=O)(O)O)c2cc1C (configuration not stated) | 0.822 ± 0.056
CN(C)c1ccc(O)c2c1C[C@H]1C[C@H]3[C@H](N(C)C)C(O)=C(C(N)=O)C(=O)[C@@]3(O)C(O)=C1C2=O | 0.0111 ± 0.00049
C#C[C@]1(OC(C)=O)CC[C@H]2[C@@H]3CCC4=CC(=O)CC[C@@H]4[C@H]3CC[C@@]21C | 1.14 ± 0.03
CN(C)CCN(Cc1ccccc1)c1ccccn1 | 0.906 ± 0.035
Cc1c(Nc2ncccc2C(=O)O)cccc1C(F)(F)F | 1.04 ± 0.041
OCCN1C[C@H](O)[C@@H](O)[C@H](O)[C@H]1CO | 0.993 ± 0.016
N#Cc1ccc2c(c1)N(CCCN1CCC(O)CC1)c1ccccc1S2 | 1.09 ± 0.035
CO[C@@]1(NC(=O)CSCC#N)C(=O)N2C(C(=O)O)=C(CSc3nnnn3C)CS[C@@H]21 | 0.957 ± 0.052
CCn1cc(C(=O)O)c(=O)c2cc(F)c(N3CCNC(C)C3)c(F)c21 (configuration not stated) | 0.0416 ± 0.00075
CC1(C)[C@@H](O)CC[C@]2(C)[C@H]3C(=O)C=C4[C@@H]5C[C@@](C)(C(=O)O)CC[C@]5(C)CC[C@@]4(C)[C@]3(C)CC[C@@H]12 | 0.906 ± 0.073
C#C[C@]1(O)CC[C@H]2[C@@H]3CCc4cc(OC5CCCC5)ccc4[C@H]3CC[C@@]21C | 0.954 ± 0.1
O=c1[nH]c(=O)n([C@H]2C[C@H](O)[C@@H](CO)O2)cc1F | 0.0114 ± 0.00023
CCC/C=C\C=C/C(=O)N[C@@H](CC(N)=O)C(=O)NC(CC(N)=O)C(=O)N[C@@H](C(=O)N[C@H](CCCN)C(=O)N[C@@H](C(=O)N[C@@H](C(=O)N[C@@H](C(=O)N[C@H](C(=O)N[C@@H](Cc1ccccc1)C(=O)N[C@H](CCCN)C(=O)NC(C(=O)N[C@H](C(=O)NC(C(=O)NCC(=O)N[C@@H](CC(C)C)C(=O)N[C@H](C)C(=O)NC(C(=O)O)C1CCC(O)C(Cl)C1)C1CCC(O)CC1)[C@H](C)O)C1CCC(O)CC1)[C@H](C)O)C1CCC(O)CC1)C1CCC(O)CC1)[C@H](C)O)C1CCC(O)CC1 (some centres not stated) [RAMOPLANIN [A2 shown; 2mM]] | 1.31 ± 0.07
S=C1SCN(Cc2ccccc2)CN1Cc1ccccc1 | 1.11 ± 0.061
CC(=O)Nc1ccc(OC(C)=O)cc1 | 1.05 ± 0.08
CC(=O)N[C@@H]([C@@H](O)[C@H](O)[C@H](O)CO)[C@@H](O)CC(=O)C(=O)O | 1 ± 0.065
Nc1[nH]cnc2ncnc1-2 | 0.993 ± 0.02
CCCCC(=O)N(Cc1ccc(-c2ccccc2-c2nnn[nH]2)cc1)[C@H](C(=O)O)C(C)C | 0.845 ± 0.034
COc1c(N2CCNC(C)C2)c(F)cc2c(=O)c(C(=O)O)cn(C3CC3)c12 (configuration not stated) | 0.0158 ± 0.0074

SMILES | normalized growth
CCN(CC)CCOc1ccc2c(c1)C(=O)c1cc(OCCN(CC)CC)ccc1-2 | 1.02 ± 0.083
CC(NCCC(c1ccccc1)c1ccccc1)c1ccccc1 (configuration not stated) | 0.976 ± 0.038
COc1ccc(CN(CCN(C)C)c2ncccn2)cc1 | 1.11 ± 0.038
OC[C@@H](O)[C@@H](O[C@@H]1O[C@H](CO)[C@H](O)[C@H](O)[C@H]1O)[C@H](O)[C@@H](O)CO | 0.98 and 0.904
CC(C)[C@H](NC(=O)[C@H](CC(=O)O)NC(=O)[C@H](CCCCN)NC(=O)[C@@H](N)CCCN=C(N)N)C(=O)N[C@@H](Cc1ccc(O)cc1)C(=O)O | 0.991 ± 0.011
O=C(O)C[C@H](O)C[C@H](O)/C=C/c1c(C2CC2)nc2ccccc2c1-c1ccc(F)cc1 | 1.19 ± 0.13
CN1CCCN=C1COC(=O)C(O)(c1ccccc1)C1CCCCC1 (configuration not stated) | 1.23 ± 0.026
CC1(C)S[C@@H]2[C@H](NC(=O)[C@H](C(=O)O)c3ccsc3)C(=O)N2[C@H]1C(=O)O | 1.01 ± 0.022
CCOC(=O)c1ccc(O)cc1 | 1.02 ± 0.045
C=C1c2cccc(O)c2C(=O)C2=C(O)[C@]3(O)C(=O)C(C(N)=O)=C(O)[C@@H](N(C)C)[C@@H]3[C@@H](O)[C@H]12 | 0.0154 ± 0.00028
O=C1c2ccccc2C(=O)C1c1ccc(Br)cc1 | 0.935 ± 0.066
O=C1c2c(O)cccc2C([C@@H]2O[C@H](CO)[C@@H](O)[C@H](O)[C@H]2O)c2cc(CO)cc(O)c21 (some centres not stated) | 1 ± 0.043
CC(C)(C)CC(C)(C)c1ccc(O)c(Cc2ccc(Cl)cc2Cl)c1 | 0.861 ± 0.066
CC1(C)O[C@@H]2C[C@H]3[C@@H]4C[C@H](F)C5=CC(=O)C=C[C@]5(C)[C@H]4[C@@H](O)C[C@]3(C)[C@]2(C(=O)CO)O1 | 0.921 ± 0.042
COc1ccc2cc(C(C)C(=O)O)ccc2c1 (configuration not stated) | 1.07 ± 0.032
CC(=O)[C@H]1CC[C@H]2[C@@H]3CC=C4C[C@@H](OC(=O)CCC(=O)O)CC[C@]4(C)[C@H]3CC[C@]12C | 1.02 ± 0.027
C[C@H]1O[C@H](O[C@H]2[C@H](O)[C@@H](O)[C@@H](O[C@H]3[C@H](O)[C@@H](O)C(O)O[C@@H]3CO)O[C@@H]2CO)[C@H](O)[C@@H](O)[C@@H]1N[C@H]1C=C(CO)[C@@H](O)[C@H](O)[C@H]1O (some centres not stated) | 1.07 ± 0.011
C[C@@H](O)CN(CCN(C[C@@H](C)O)C[C@@H](C)O)C[C@@H](C)O | 1.17 ± 0.054
CC1=CC(=O)c2ccccc2C1=O | 0.984 ± 0.017
